Source: PubChem
Only some compounds are listed: those with a hit (about 3.8% of all), similar ones and a draw of the others.
ATXN viability: viability counter-screen for ATXN expression inhibitors; S2 cells (HEK-293 line with an ATXN2-luciferase reporter) viability, CellTiter-Fluor protease fluorescence, 24 h; Potency, µM (titrated, usually from 56.7 µM), most hits filed as cytotoxic; hit rate 0.49% among 400,000; also: nearly all actives have a fitted effect of over 40% in size
Nrf2 block: blocks Nrf2 signaling; A549 ARE-Fluc reporter, luciferase luminescence, 18-24 h; Potency, µM (doses to about 46 µM), for inactives: at the top dose activity change, negative = inhibition, usual class: inhibitors; hit rate 2.1% among 360,000; also: % is scaled to controls: 0 for no effect and ±100 for the full control effect; nearly all actives have a fitted effect of over 60% in size
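Quantitative HTS in A549 cells stably bearing an antioxidant response element-firefly luciferase construct. Inhibition of Nrf2-driven transcription was scored by luminescence after 18-24 h of compound exposure at 37 °C.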
A549 viability: counter-screen for Nrf2 inhibitors: cytotoxicity in A549 cells | Potency, µM (doses to about 46 µM), for inactives: at the highest dose activity change, negative = cytotoxicity, usual class: inhibitors | A549 ARE-Fluc cells, CellTiter-Fluor viability, 18-24 h | AID 504648 | hit rate 0.16% among 390,000; also: % is scaled to controls: 0 for no effect and ±100 for the full control effect
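A549 ARE-Fluc cells in 5% FBS OPTI-MEM, 5000 cells/well, rested 2 h then exposed to compounds in concentration-response for 18-24 h at 37 °C. Viability by CellTiter-Fluor fluorescence (Ex 405/Em 525) after 30 min; luciferase luminescence (BugLite, 15 min, RT) read afterwards.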
HepG2 tox: counter-screen for TGF-b inhibitors: cytotoxicity in HepG2 cells | HepG2 CAGA-GFP viability, ATP luminescence, 18 h | Potency, µM (top dose mostly 46.1 µM), without a hit: at the highest dose activity change, negative = cytotoxicity, actives largely listed as cytotoxic | hit rate 0.76% among 410,000
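HepG2 CAGA-GFP cells (1000/well, DMEM with 1% FBS) received compound, then TGF-beta at 500 pg/mL final, and were incubated 18 hours at 37 degrees C. Viability was read by CellTiter-Glo luminescence. Media-only wells were set as complete cell-killing and DMSO as no toxicity.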
ATXN2 expr inh: reduces ATXN2 reporter expression in HEK-293 cells | HEK-293 ATXN2-luciferase reporter, luminescence, 24 h | Potency, µM (series often up to 57 µM), without a hit: top-dose activity change, negative = inhibition, most hits filed as inhibitors | hit rate 0.72% among 360,000 | AID 1745845; also: % is scaled to controls: 0 for no effect and ±100 for the full control effect; nearly all actives have a fitted effect of over 55% in size
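qHTS (up to 57 uM final) was run with 24 h compound exposure of reporter cells at 37 °C. Each well was multiplexed: SteadyGlo luminescence measured ATXN2-luciferase expression after a fluorogenic Gly-Phe-AFC viability readout (25 uM final).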
TGFb SMAD3 inh: blocks TGF-b signaling; HepG2 CAGA-GFP TGF-b/SMAD3 reporter, GFP fluorescence, 18 h; TGF-beta stimulated, 500 pg/mL final; hit rate 1.2% among 410,000; Potency, µM (highest dose often 46.1 µM), for the others: at the highest dose activity, negative = inhibition, usual class: inhibitors; also: % is scaled to controls: 0 for no effect and ±100 for the full control effect; nearly all actives have a fitted effect of over 65% in size
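Using HEPG2 CAGA-GFP reporter cells at 1000 cells/well, we pinned test compounds, stimulated with recombinant TGF-beta (500 pg/mL final) and measured total well GFP after 18 h.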
* marks the source's active call; other numbers are inactive results; i = inactive; u = inconclusive; x = no result given; ! = not confirmed by another sample; [ ] = remark or other dose. Calls follow the shape of the dose curve; as a rule, active = well fitted curve in the direction sought with a large enough effect; inconclusive = small, poorly fitted or top-dose-only effect, or another doubt; inactive = no such curve, though single readings can be large; an effect the other way counts as inactive or inconclusive. Potency is read from the fitted curve at half-maximal effect.

SMILES	ATXN viability	Nrf2 block	A549 viability	HepG2 tox	ATXN2 expr inh	TGFb SMAD3 inh
Cc1ccnc(NC(=O)C2CC(=O)N(Cc3ccccc3)C2)c1 (stereo unspecified)	i	u	-0.5%	-2.2%	u	-17.4%
COc1cc2c(Oc3ccc(-c4cnc(Nc5ccc(F)cc5)n(C)c4=O)cc3F)ccnc2cc1OCCCN1CCOCC1	x	x	x	x	24.3µM*	x
O=C(CC1C[C@H](C(=O)N2CCOCC2)[C@@]2(CCC3CCCC3)c3[nH]c4ccccc4c3CCN2C1=O)NCCN1CCOCC1 (stereo partly specified)	i	-7.7%	5.6%	11.0%	1.4%	-0.4%
[N-]=[N+]=CC(=O)CNC(=O)[C@@H](Cc1ccccc1)N1C(=O)c2ccccc2C1=O	x	x	13µM*	1.8%	-27.2%	15.9%
O=C(N/N=C/c1ccccn1)NC12CC3CC(CC(C3)C1)C2	i	u	1.5%	-31.2%	61.7%	23.7%
Cc1cccc(N2CCN(C(=O)C3CCN(c4ncnc5c4nc4n5CCCCC4)CC3)CC2C)c1 (stereo unspecified)	u	18.4µM*	u	-11.3%	u	u
NC(=O)CCCn1c(C(=O)c2ccc(Cl)cc2)c2ccc([N+](=O)[O-])cc2[n+]1[O-]	17.8µM*	4.6%	-19.9%	-33.5%	u	u
COc1c(C)cc(C(O)c2ncc(-c3ccc(C(F)(F)F)cc3)[nH]2)cc1C (stereo unspecified)	i	x	x	-46.2%	-9.1%	u
Cc1ccc(-c2nnn(CC(=O)N(Cc3cccs3)C(C(=O)NC3CCCC3)c3ccncc3)n2)cc1 (stereo unspecified)	u	6.51µM*	-16.7%	-17.9%	-4.9%	u
CCN(CC)S(=O)(=O)c1ccc(NC(=O)Nc2cccc(C(F)(F)F)c2)cc1	u	20.6µM*	u	11.2µM*	20µM*	u
CCOC(Cn1cc(C)c(=O)[nH]c1=O)OCC	i	u	-10.9%	-3.2%	-2.3%	-3.8%
Cc1cccc(NS(=O)(=O)c2ccc(NC(=O)N3CCCC3)cc2)c1	i	x	5.5%	16.2%	-4.2%	-0.4%
Oc1ccc(NCc2ccc(OCc3ccccc3)cc2)cc1	u	-13.0%	-4.8%	10µM*!	u	15.8µM*
CCOc1ccc(CCN2C(=O)C(=O)N([C@@H](CC(C)C)CN3CCC[C@@H]3CN3C(=O)C(=O)NC[C@@H]3CC(C)C)C[C@@H]2Cc2ccccc2)cc1	x	x	x	-1.7%	u	20µM*
COc1ccc(OC)c(CCNC(=O)c2cc3c(s2)-c2c(C)cccc2OC3)c1	i	-25.2%	0.1%	-23.3%	2.7%	-20.3%
Cc1ccc2nc(-c3ccc(NC(=S)NC4CC(C)(C)NC(C)(C)C4)cc3)sc2c1	u	u	2.1%	12.6µM*	6.8%	u
COc1ccc(NC(=S)NC2CCCC2)c(OC)c1	i	0.7%	15.1%	-12.3%	-2.5%	u
COCCC(=O)N1CCC(Oc2ccc(C(=O)N3CCC[C@H]3CO)cc2)CC1	i	20.6%	4.1%	6.9%	12.5%	-5.1%
O=S(=O)(c1cc(F)ccc1F)N1CCN(c2ccccn2)CC1	i	-1.6%	1.2%	2.1%	2.8%	-14.1%
COc1ccc(C2c3ccccc3Oc3ncn(CCN4CCOCC4)c(=N)c32)cc1OC (stereo unspecified)	x	u	0.1%	x	x	x
Cc1nc2ccc(S(=O)(=O)N3CCN(S(=O)(=O)c4c(F)cccc4F)CC3)cc2s1	x	-4.9%	-2.9%	x	x	x
CC(C)(C)NC(=O)CN(C(=O)CN1C(=O)C(=O)c2ccccc21)C(C)(C)C	i	0.7%	0.2%	1.4%	-5.9%[11.3 µM]	4.6%
COc1ccccc1-c1cc(C(F)(F)F)nc(S(=O)(=O)CCCC(=O)NCc2ccc(F)cc2)n1	x	u	u	14.1µM*	u	u
O=S(=O)(c1ccc(Oc2ccc(Br)cc2F)nc1)N1CCCCC1	i	16.4µM*	-15.0%	-26.0%	-5.4%	u
CN(C)Cc1c(C(=O)NCCOc2ccc(C(=O)NO)cc2)oc2ccccc12	x	x	x	x	119.5%	x
SMILES	ATXN viability	Nrf2 block	A549 viability	HepG2 tox	ATXN2 expr inh	TGFb SMAD3 inh
CC1=C(C(=O)N(C(C)C)C(C)C)CC(CC(=O)NCCc2ccccn2)C(=O)N1Cc1ccccc1 (stereo unspecified)	i	x	x	4.5%	9.9%	21.2%
O=C(CCS(=O)(=O)c1nc(-c2ccc3c(c2)OCO3)cc(C(F)(F)F)n1)Nc1ccc(F)c(Cl)c1	x	-1.4%[9.27 µM]	0.8%	12.6µM*	x	20µM*
Cc1ccc(C)c(S(=O)(=O)c2cn(C)c3cc(N4CCCCC4C)c(F)cc3c2=O)c1 (stereo unspecified)	x	-15.0%	-4.1%	4.6%	x	0.9%
Cc1ccc(C)n1-c1c(C(=O)NCC(C)c2ccccc2)sc2ncccc12 (stereo unspecified)	u	x	-1.6%	-39.0%	-15.3%	11.2µM*
CCN1CCN(C(=O)N[C@H](C(=O)N[C@@H]2C(=O)N3C(C(=O)O)=C(CSc4nnnn4C)CS[C@@H]23)c2ccc(O)cc2)C(=O)C1=O	i	x	x	x	7.9%[18.9 µM]	x
CCCc1nc2ccc(Br)cn2c1Cc1ccccc1OC	22.4µM*	x	x	-48.7%	u	15.8µM*
CC(C)N(C(=O)[C@H]1CC(CC(=O)NCCCN(C)C)C(=O)N2CCc3c([nH]c4ccccc34)[C@]12C)C(C)C (stereo partly specified)	i	13.6%	6.7%	4.6%	12.6%	3.5%
Nc1c(C(=O)NCc2ccc3c(c2)OCO3)c2nc3ccccc3nc2n1CCCN1CCOCC1	i	-28.2%	-7.1%	11.2µM*	u	u
Cc1cc(NC(=O)CCCS(=O)(=O)c2nc(-c3cccs3)cc(C(F)(F)F)n2)no1	28.2µM*	-14.3%	-22.9%	-106.0%	u	14.1µM*
CCc1ccccc1NC(=O)c1ccc(Cn2nc(N3CCN(c4ccccc4)CC3)ccc2=O)o1	u	u	-8.5%	-29.6%	20µM*	u
CC1CCC(NC(=O)CSc2nncn2C)CC1 (stereo unspecified)	i	13.5%	-1.5%	4.0%	-10.7%	-0.5%
CC(=O)N1CCN(Cc2nc3cc(NC(=O)COc4cccc(C)c4)ccc3n2C)CC1	i	23.1µM*	-4.8%	0.6%	-10.3%	5.7%
Cc1nn(C)cc1[C@@H]1C[C@H]2CN(Cc3cccc(Cl)c3)C(=O)[C@]23CCCN13	i	2.5%	4.3%	1.1%	0.3%	21.8%
O=C(Nc1ccc(OC(F)F)cc1)Nc1cccc(C(F)(F)F)c1	u	20.6µM*	u	8.91µM*	u	u
COc1ccc(-n2ccn(Cc3ccccc3C)c(=O)c2=O)cc1	x	-2.1%	-0.7%	-4.9%	x	15.6%
Cc1cc(C)c(NC(=S)NCCCSC2CCCCC2)c(C)c1	i	20.6µM*	-2.7%	-1.2%	-20.4%	u
